# Measured values taken from the supplement of paper PMC8728848.
# About 410 targets per protein were measured; listed, in parts, are those with the strongest signals and a random draw of the rest.
# Columns and labels:
# Test in all cases: glycan array binding signal (z-score within array); higher = stronger binding
# Details in all cases: glycan notation: IUPAC condensed, linker removed
# Fuc(a1-2)[Gal(a1-3)]Gal = target: Fuc(a1-2)[Gal(a1-3)]Gal
# How it was run: (§1)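 The Consortium for Functional Glycomics database supplied 3228 glycan arrays, of which those lacking an available protein sequence were dropped. The binding signal, a within-array Z-score, was averaged across arrays of the same protein sequence and across linkers. Negative scores can be read as non-binding.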
# [1] = target: Fuc(a1-2)[Gal(a1-4)]Gal(b1-4)GlcNAc
# How it was run: as §1
# [2] = target: Fuc(a1-2)[GalNAc(a1-3)]Gal(b1-3)GlcNAc
# How it was run: as §1
# [3] = target: Fuc(a1-3)[Gal(b1-4)]GlcNAc(b1-4)Gal(b1-4)[Fuc(a1-3)]GlcNAc(b1-4)Gal(b1-4)[Fuc(a1-3)]GlcNAc
# How it was run: as §1
# Gal(a1-3)Gal(b1-4)Glc = target: Gal(a1-3)Gal(b1-4)Glc
# How it was run: as §1
# Gal(a1-4)Gal(b1-4)GlcNAc = target: Gal(a1-4)Gal(b1-4)GlcNAc
# How it was run: as §1
# [4] = target: Gal(b1-3)[Fuc(a1-4)]GlcNAc
# How it was run: as §1
# [5] = target: Gal(b1-3)[GlcNAc(b1-6)]GalNAc
# How it was run: as §1
# GalNAc(b1-3)GalNAc = target: GalNAc(b1-3)GalNAc
# How it was run: as §1
# GalNAc(b1-4)GlcNAc = target: GalNAc(b1-4)GlcNAc
# How it was run: as §1
# GlcNAc(b1-3)Gal = target: GlcNAc(b1-3)Gal
# How it was run: as §1
# GlcNAc(b1-3)GalNAc = target: GlcNAc(b1-3)GalNAc
# How it was run: as §1
# [6] = target: GlcNAc(b1-3)[GlcNAc(b1-6)]Gal(b1-4)GlcNAc
# How it was run: as §1
# Neu5Ac(a2-3)Gal(b1-4)Glc = target: Neu5Ac(a2-3)Gal(b1-4)Glc
# How it was run: as §1
# [7] = target: Neu5Ac(a2-3)Gal(b1-4)GlcNAc(b1-3)Gal(b1-4)GlcNAc
# How it was run: as §1
# [8] = target: Neu5Ac(a2-3)Gal(b1-4)GlcNAc(b1-3)Gal(b1-4)[Fuc(a1-3)]GlcNAc
# How it was run: as §1
# Neu5Ac(b1-6)GalNAc = target: Neu5Ac(b1-6)GalNAc
# How it was run: as §1
# [9] = target: Fuc(a1-2)Gal6S(b1-4)Glc6S
# How it was run: as §1
# [10] = target: Fuc(a1-3)[Gal(b1-4)]GlcNAc
# How it was run: as §1
# [11] = target: Gal(a1-3)Gal(b1-3)[Fuc(a1-4)]GlcNAc(b1-2)Man(a1-3)[Gal(a1-3)Gal(b1-3)[Fuc(a1-4)]GlcNAc(b1-2)Man(a1-6)]Man(b1-4)GlcNAc(b1-4)GlcNAc
# How it was run: as §1
# [12] = target: Gal(a1-3)Gal(b1-4)[Fuc(a1-3)]GlcNAc(b1-2)Man(a1-3)[Gal(a1-3)Gal(b1-4)[Fuc(a1-3)]GlcNAc(b1-2)Man(a1-6)]Man(b1-4)GlcNAc(b1-4)GlcNAc
# How it was run: as §1
# [13] = target: Gal(b1-3)GlcNAc(a1-6)Gal(b1-4)GlcNAc
# How it was run: as §1
# [14] = target: Gal(b1-3)[Fuc(a1-4)]GlcNAc(b1-3)Gal(b1-3)[Fuc(a1-4)]GlcNAc
# How it was run: as §1
# [15] = target: Gal(b1-4)GalNAc(b1-3)[Fuc(a1-2)]Gal(b1-4)GlcNAc
# How it was run: as §1
# Gal(b1-4)GlcNAc = target: Gal(b1-4)GlcNAc
# How it was run: as §1
# [16] = target: Gal(b1-4)GlcNAc(b1-2)Man(a1-3)Man(b1-4)GlcNAc(b1-4)GlcNAc
# How it was run: as §1
# [17] = target: Gal(b1-4)GlcNAc(b1-2)[Gal(b1-4)GlcNAc(b1-4)]Man(a1-3)[Gal(b1-4)GlcNAc(b1-2)Man(a1-6)]Man(b1-4)GlcNAc(b1-4)GlcNAc
# How it was run: as §1
# GlcA(b1-3)GlcNAc = target: GlcA(b1-3)GlcNAc
# How it was run: as §1
# [18] = target: GlcNAc(a1-4)Gal(b1-4)GlcNAc(b1-3)Gal(b1-4)[Fuc(a1-3)]GlcNAc(b1-3)Gal(b1-4)[Fuc(a1-3)]GlcNAc
# How it was run: as §1
# [19] = target: Man(a1-2)Man(a1-2)Man(a1-3)Man
# How it was run: as §1
# [20] = target: Man(a1-2)Man(a1-6)[Man(a1-3)]Man(a1-6)[Man(a1-2)Man(a1-2)Man(a1-3)]Man(b1-4)GlcNAc(b1-4)GlcNAc
# How it was run: as §1
# [21] = target: Man(a1-3)[Man(a1-6)]Man(a1-6)[Man(a1-3)]Man(b1-4)GlcNAc(b1-4)GlcNAc
# How it was run: as §1
# [22] = target: Neu5Ac(a2-3)Gal(b1-4)[Fuc(a1-3)]GlcNAc(b1-3)GalNAc
# How it was run: as §1
# [23] = target: Neu5Ac(a2-3)Gal6S(b1-4)GlcNAc
# How it was run: as §1
# [24] = target: Neu5Ac(a2-3)Gal6S(b1-4)[Fuc(a1-3)]GlcNAc
# How it was run: as §1
# [25] = target: Neu5Ac(a2-3)[GalNAc(b1-4)]Gal(b1-4)Glc
# How it was run: as §1
# Neu5Ac(a2-6)Gal = target: Neu5Ac(a2-6)Gal
# How it was run: as §1
# [26] = target: Neu5Ac(a2-6)Gal(b1-4)GlcNAc(b1-3)Gal(b1-4)GlcNAc
# How it was run: as §1
# [27] = target: Neu5Ac(a2-6)Gal(b1-4)GlcNAc(b1-3)Gal(b1-4)[Fuc(a1-3)]GlcNAc(b1-3)Gal(b1-4)[Fuc(a1-3)]GlcNAc
# How it was run: as §1
# [28] = target: Neu5Ac(a2-6)GlcNAc(b1-4)GlcNAc
# How it was run: as §1
# [29] = target: Neu5Ac(a2-8)Neu5Ac(a2-3)Gal(b1-4)Glc
# How it was run: as §1
# [30] = target: Neu5Ac9Ac(a2-3)Gal(b1-4)GlcNAc
# How it was run: as §1
binder,measurement,setting,value
"F17bG (Escherichia coli), Q47200 (protein) MTNFYKVFLAVFILVCCNISHAVVSFIGSTENDVGPSQGSYSSTHAMDNLPFVYNTGYNIGYQNANVWRIGGGFCVGLDGKVDLPVVGSLDGQSIYGLTEEVGLLIWMGDTNYSRGTAMSGNSWENVFSGWCVGNYLSTQGLSVHVRPVILKRNSSAQYSVQKTSIGSIRMRPYNGSSAGSVQTTVNFSLNPFTLNDTVTSCRLLTPSAVNVSLAAISAGQLPSSGDEVVAGTTSLKLQCDAGVTVWATLTDATTPSNRSDILTLTGASTATGVGLRIYKNTDSTPLKFGPDSPVKGNENQWQLSTGTETSPSVRLYVKYVNTGEGINPGTVNGISTFTFSYQ",glycan array binding signal (z-score),Fuc(a1-2)[Gal(a1-3)]Gal,-0.551
same,glycan array binding signal (z-score),[1],-0.657
same,glycan array binding signal (z-score),[2],-0.567
same,glycan array binding signal (z-score),[3],-0.507
same,glycan array binding signal (z-score),Gal(a1-3)Gal(b1-4)Glc,-0.565
same,glycan array binding signal (z-score),Gal(a1-4)Gal(b1-4)GlcNAc,-0.527
same,glycan array binding signal (z-score),[4],-0.578
same,glycan array binding signal (z-score),[5],1.08
same,glycan array binding signal (z-score),GalNAc(b1-3)GalNAc,4.47
same,glycan array binding signal (z-score),GalNAc(b1-4)GlcNAc,-0.391
same,glycan array binding signal (z-score),GlcNAc(b1-3)Gal,4.21
same,glycan array binding signal (z-score),GlcNAc(b1-3)GalNAc,3.86
same,glycan array binding signal (z-score),[6],5.83
same,glycan array binding signal (z-score),Neu5Ac(a2-3)Gal(b1-4)Glc,-0.498
same,glycan array binding signal (z-score),[7],0.462
same,glycan array binding signal (z-score),[8],0.05
same,glycan array binding signal (z-score),Neu5Ac(b1-6)GalNAc,-0.298
"PEB4 (Campylobacter jejuni), A1VYV6 (protein) MKKFSLVAAALIAGVALNVNAATVATVNGKSISDAEVSEFFAPMLRGQDFKTLPDNQKKALIQQYIMQDLILQDAKKQNLEKDPLYTKELDRAKDAILVNVYQEKILNTIKIDAAKVKAFYDQNKDKYVKPARVQAKHILVATEKEAKDIINELKGLKGKELDAKFSELAKEKSIDPGSKNQGGELGWFDQSTMVKPFTDAAFALKNGTITTTPVKTNFGYHVILKENSQAKGQIKFDEVKQGIENGLKFEEFKKVINQKGQDLLNSAKVEYK",glycan array binding signal (z-score),[9],0.571
same,glycan array binding signal (z-score),Fuc(a1-2)[Gal(a1-3)]Gal,-0.517
same,glycan array binding signal (z-score),[10],-0.387
same,glycan array binding signal (z-score),[11],3.83
same,glycan array binding signal (z-score),[12],2.12
same,glycan array binding signal (z-score),[13],2.54
same,glycan array binding signal (z-score),[14],2.99
same,glycan array binding signal (z-score),[15],-0.25
same,glycan array binding signal (z-score),Gal(b1-4)GlcNAc,-0.852
same,glycan array binding signal (z-score),[16],-0.258
same,glycan array binding signal (z-score),[17],2.58
same,glycan array binding signal (z-score),GlcA(b1-3)GlcNAc,0.752
same,glycan array binding signal (z-score),[18],4.35
same,glycan array binding signal (z-score),[19],2.37
same,glycan array binding signal (z-score),[20],0.969
same,glycan array binding signal (z-score),[21],-0.553
same,glycan array binding signal (z-score),[22],5.24
same,glycan array binding signal (z-score),[23],1.6
same,glycan array binding signal (z-score),[24],2.8
same,glycan array binding signal (z-score),[25],-1.19
same,glycan array binding signal (z-score),Neu5Ac(a2-6)Gal,0.075
same,glycan array binding signal (z-score),[26],-0.672
same,glycan array binding signal (z-score),[27],-0.544
same,glycan array binding signal (z-score),[28],-0.701
same,glycan array binding signal (z-score),[29],-0.705
same,glycan array binding signal (z-score),[30],-1.05
